# The entries come from a sample that favours hits as a whole.
# ST2 IL33 inh – blocks human ST2 binding to IL-33; AlphaLISA ST2-Fc/biotin-IL-33 interaction, 1 h; hit rate 2.3% among 78,000; inhibition, % for hits at 17 µM; in the data active = inhibition above about 30%
# Target sequence (Q01638 whole entry, looked up): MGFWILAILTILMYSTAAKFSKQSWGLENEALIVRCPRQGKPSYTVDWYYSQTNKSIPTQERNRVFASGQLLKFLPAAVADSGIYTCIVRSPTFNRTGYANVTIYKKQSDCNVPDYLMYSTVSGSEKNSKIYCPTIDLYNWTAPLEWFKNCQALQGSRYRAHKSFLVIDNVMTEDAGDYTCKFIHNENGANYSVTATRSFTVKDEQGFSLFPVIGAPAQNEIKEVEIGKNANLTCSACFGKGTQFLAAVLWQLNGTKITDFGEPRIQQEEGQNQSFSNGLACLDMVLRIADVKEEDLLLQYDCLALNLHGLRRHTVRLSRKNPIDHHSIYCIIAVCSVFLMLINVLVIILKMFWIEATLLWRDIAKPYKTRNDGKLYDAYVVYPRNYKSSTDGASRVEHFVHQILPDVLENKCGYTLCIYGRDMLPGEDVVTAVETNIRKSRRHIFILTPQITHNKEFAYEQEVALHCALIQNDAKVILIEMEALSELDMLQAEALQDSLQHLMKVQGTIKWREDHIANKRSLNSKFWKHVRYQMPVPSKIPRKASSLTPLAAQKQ
# * = called active by the depositor; i = inactive.
SMILES,ST2 IL33 inh
COC(=O)c1c(C)oc2cc(Br)c(OC(=O)c3ccccc3)cc12,i
CN1C[C@@H](NC(=O)c2ccc(C(C)(C)C)cc2)C[C@H]1c1nc(-c2ccc3c(c2)OCO3)no1,64%*
Brc1c(-c2ccccc2)nc2n1-c1ccccc1C2,44%*
N#CC1=C(N)N(c2ccccc2[N+](=O)[O-])C2=C(C(=O)CCC2)C1c1cccc([N+](=O)[O-])c1 (stereo not drawn),31%*
COc1ccccc1NC(=O)CSc1nc(O)cc(=O)n1-c1ccccc1C,i
Cc1ccc(C)c(S(=O)(=O)Nc2ccccc2Cl)c1,i
c1ccc(-c2ncn(CC3CCCO3)c2-c2cccn2-c2ncccn2)cc1 (stereo not drawn),i
COc1ccc(-n2c(C)c([N+](=O)[O-])c3ccc(O)cc32)cc1,i
CN(C(=O)CCC(=O)NC1CCCCCC1)C1CC(C)(C)NC(C)(C)C1,i
CSCC[C@@H](CO)n1ccnc1-c1cc2c(cc1C)OCO2,i
COC(=O)[C@@H]1Cc2ncn(C(C)C)c2CN1C(=O)c1ccco1,i
CCOC1=NC2Nc3ccccc3N(CC)C2C1c1ccc([N+](=O)[O-])cc1 (stereo not drawn),i
Cc1ccc(CCC(=O)N2CCC(Cn3cc(CO)nn3)CC2)cc1C,i
O=[N+]([O-])c1cc(C(F)(F)F)ccc1N1CCN(S(=O)(=O)c2ccccc2)CC1,i
Cc1cccc(-c2nc3cc([N+](=O)[O-])ccc3o2)c1,i
CC(C)(C)c1[nH]nc2c1C(c1ccccc1F)C(C#N)=C(N)O2 (stereo not drawn),i
O=C(COc1ccc([N+](=O)[O-])cc1)NCc1ccccc1,i
COc1ccc(OCC(O)CN2CCN(c3ccccc3F)CC2)c(C(C)(C)C)c1 (stereo not drawn),i
C=CCOC(=O)NCc1cnn2ccccc12,40%*
CC1(C)[C@H]2CC=C(CN3CCN(c4ccc([N+](=O)[O-])cc4)CC3)[C@@H]1C2,42%*
O=C(C1=C(O)C(=O)N(CCCN2CCOCC2)C1c1cccnc1)c1cc2ccccc2o1 (stereo not drawn),i
Cc1ccc2nc(NC(=O)c3cnccn3)sc2c1,i
O=C(c1cccc([N+](=O)[O-])c1)N1N=C2CCCCCC2C1(O)C(F)(F)F (stereo not drawn),i
CC1(C)CC(=O)C(C(C2=C(O)CC(C)(C)CC2=O)c2ccc([N+](=O)[O-])s2)C(=O)C1 (stereo not drawn),30%*
COc1ccc(C(=O)Nc2ccc(Cl)c(-c3nc4ncccc4o3)c2)cc1OC,i
SMILES,ST2 IL33 inh
Cn1c(=O)c2c(nc(N3CCN(Cc4ccccc4)CC3)n2Cc2cccc(Cl)c2)n(C)c1=O,i
CCc1ccc(OCC(=O)Nc2ccc(N3CCN(C(C)=O)CC3)cc2)cc1,i
Cc1nc2cc(-c3ccccc3)nn2c(C)c1CCC(=O)NCc1cccs1,i
COc1cc(C=O)ccc1OCCCOc1ccccc1C(=O)O,i
Cc1ccc(C)c(S(=O)(=O)N=C2C=C(Nc3ccccc3)C(=O)c3ccccc32)c1,88%*
O=C1C2C(c3ccccc3O)NC(Cc3cnc[nH]3)(C(=O)O)C2C(=O)N1Cc1ccccc1 (stereo not drawn),i
O=C(Nc1ccccc1-c1ccccc1NC(=O)c1ccc(F)cc1)c1ccc(F)cc1,i
COc1ccccc1C(=O)Nc1cccc(-c2nc3ncccc3o2)c1,i
COc1ccc(/C=C2\N=C(c3ccccc3Br)OC2=O)c(OC)c1OC,i
COc1ccccc1N1C(=O)CC(N2CCOCC2)C1=O (stereo not drawn),i
COc1ccc2c(c1OC)C(=O)OC2Nc1ccc(Br)cc1 (stereo not drawn),i
Cc1cc(-c2cc(NC3CCNCC3)nc3[nH]ccc23)c(=O)[nH]c1C,38%*
COc1cc(/C=C2\C(=O)N(c3ccc(C(=O)O)cc3)N=C2C)cc(Cl)c1O,i
COc1ccc2cc3cc(C(=O)NCCN4CCOCC4)oc3nc2c1,i
CC(=O)c1ccc(NC(=O)O[C@@H]2CO[C@H]3[C@@H]2OC[C@@H]3NC(=S)Nc2ccc(Cl)cc2)cc1,i
O=C(O)C1(CCCc2ccccc2)CCN(Cc2cnc[nH]2)CC1,i
CCn1cnc2cc(NCc3cccc(OC)c3)ccc21,i
O=C(NCc1ccco1)c1cc2cc3ccc(Cl)cc3nc2o1,34%*
O=[N+]([O-])c1ccc(O)c(C=Nc2ccc3oc(Cc4ccccc4)nc3c2)c1,48%*
O=C(c1coc(CN2CCN(C/C=C/c3ccccc3)CC2)n1)N1CCSCC1,i
O=C(O)c1ccc(NC(=O)C2CCCCC2)c(NC(=O)C2CCCCC2)c1,i
Cc1ccc2nsnc2c1NC(=O)COc1ccccc1[N+](=O)[O-],32%*
CCn1c(-c2ccc(S(=O)(=O)N3CCCCC3)cc2)csc1=Nc1ccccc1OC,61%*
CCOc1ccc(S(=O)(=O)NCCCN(CC)c2ccccc2)c2cccnc12,i
CCCCNC(=O)c1cc2cc3ccc(OC)cc3nc2o1,i
SMILES,ST2 IL33 inh
COc1ccc(/C=C2\CCC/C(=C\c3ccc(OC)c(OC)c3)C2=O)cc1OC,30%*
NN(Cc1ccccc1)c1ccccc1,37%*
CNCC(=O)N1CCCN(CCCc2ccccc2)CC1,i
Cc1ccc(S(=O)(=O)N=C(Nc2ccccn2)c2ccccc2)cc1,i
Cc1cc(Nc2ccccc2)nc(Nc2ccc(NC(=O)c3cccc(Br)c3)cc2)n1,i
CCC(C)NC(=O)c1ccc(NC(=O)Cn2c(=O)oc3ccccc32)cc1 (stereo not drawn),i
Cc1cc(N(C)C)nc(N2CCN(S(=O)(=O)c3ccccc3)CC2)n1,i
Cc1cc(Oc2cc(C#N)c(C#N)cc2[N+](=O)[O-])cc(C)c1Cl,39%*
O=C(CSc1nc2ccccc2s1)Nc1nc2ccc([N+](=O)[O-])cc2s1,i
CCCC(=O)Nc1ccc(Nc2nc(C)cc(N(C)C)n2)cc1,i
CC(C)COc1ccc2c(c1)c1c3n2CCNC3CCC1 (stereo not drawn),i
COc1ccccc1/C=c1\sc2nnc(-c3ccc(C)cc3)n2c1=O,i
O=C(NCc1ccncc1)C(=O)Nc1cccc(F)c1,i
COc1ccc(CC2CN(Cc3cccn3-c3ncccn3)CCO2)cc1 (stereo not drawn),i
CC1CC(C)CN(S(=O)(=O)c2ccc(F)c(C(N)=O)c2)C1 (stereo not drawn),i
O=S(=O)(N=S(N1CCCCC1)N1CCCCC1)c1ccccc1,i
Cc1[nH]c2ccc(Cl)cc2c(=O)c1CN1CCOCC1,i
N#Cc1c(N=CC2C(=O)c3ccccc3C2=O)sc2c1CCCC2,i
Cc1cccc(-n2c(CCc3nc4ccccc4[nH]3)n[nH]c2=O)c1,i
Cc1ccc(S(=O)(=O)N2CCSC2c2cccc(Cl)c2)cc1[N+](=O)[O-] (stereo not drawn),i
N#Cc1c(N)n(-c2cccc(F)c2)c2nc3ccccc3nc12,i
Cc1cc(NC(=O)/C=C\c2ccc3c(c2)OCO3)nc2c1c(=O)oc1ccccc12,43%*
CC/C=C\CCO[C@@H]1O[C@H](CO)[C@@H](O)[C@H](O)[C@H]1O,31%*
COc1ccc(CCNc2oc(COc3ccccc3C)nc2C#N)cc1,38%*
O=C(Nc1sc2c(c1C(=O)NCC1CCCO1)CCCC2)c1ccccc1Br (stereo not drawn),i
SMILES,ST2 IL33 inh
CCCCN(CC)CCCNC(=O)c1cc2cc3ccc(OC)cc3nc2o1,i
COc1cccc(NC(=O)NC[C@H]2O[C@@H](CO)[C@@H](O)[C@H]2N2CCN(c3ccccn3)CC2)c1,36%*
Cc1ccc(C)c(OCC(=O)NCCS(=O)(=O)N2CCCC2)c1C,i
CCOc1ccc(NC(=O)Cc2ccccc2)cc1,i
CC(CN(C)c1nc(-c2cccnc2)nc2c1cnn2C)N1CCOCC1 (stereo not drawn),i
Cc1nn(C)c(C)c1CCC(=O)N1CCCC2(CC1)CN(C)C(=O)O2 (stereo not drawn),i
COc1ccccc1OCCN1CCN(CCOc2ccccc2OC)CC1,i
O=C(Nc1ccccc1O)c1ccc(S(=O)(=O)c2ccc(Cl)cc2)cc1,i

# Screening data: PubChem, Paczesny and Yang Labs, IUPUI and University of Michigan
